One assay concerns the target Furin (Homo sapiens) (UniProt P09958). As to the kind of experiment: Furin counterscreen qHTS for Zika virus inhibitors (AID 1347149). Further: nearly all actives have a fitted effect of over 70% in size. Further: potency means the concentration at half of the fitted maximal effect.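 On activity change, negative = inhibition: purified recombinant full-length human furin enzyme at 5 nM; fluorescence gain from furin cutting a BOC-RVRR-AMC peptide substrate over 15 min; top concentration of the series differs between compounds; plate controls were no-inhibitor control for no effect and no-enzyme control for full effect.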 In a few lines: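 Counterscreen measures cleavage of 2 microM BOC-RVRR-AMC, below its ~15 microM Km, by 5 nM full-length human furin at pH 7.0 after a 15-min compound preincubation. Inhibition derives from the 15-min fluorescence increase at 37C.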
A general note: Counterscreens check selectivity or assay interference.

Assay [1] relates to Zika virus NS2B-NS3 protease (linked construct). The assay can be described thus: 384 well plate NINDS Rhodamine confirmatory qHTS for Zika virus inhibitors (AID 1347164).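 Further: fluorescence from protease cleavage of Ac-LKRR-rhodamine 110 substrate; nearly all actives have a fitted effect of over 65% in size.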 Further: potency means the concentration at half of the fitted maximal effect.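 On activity change, negative = inhibition: top concentration of the series differs between compounds; plate controls were no-inhibitor control for no effect and no-enzyme control for full effect.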 In short, it runs like this:
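Linked NS2B-NS3 protease (final 5, 30 or 60 nM) preincubated ~15 minutes with compounds, then 10 microM Ac-LKRR-Rhodamine 110 added. Fluorescence (485/538 nm) read after 25 minutes at room temperature, normalized to no-enzyme and no-inhibitor controls.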

Assay [2] is described as follows: Tertiary RLuc qRT-PCR qHTS assay for Zika virus inhibitors (AID 1347169). Further: nearly all actives have a fitted effect of over 55% in size. Further: potency means the concentration at half of the fitted maximal effect. In a few lines: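 Vero cells (1,000/well) infected with recombinant ZIKV-RLuc (Cambodian) at MOI 1-2 after compound addition, 48-72 hrs at 37 degrees C. Live-cell Renilla luciferase substrate added; luminescence read after 1-1.5 hrs.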
For orientation: Real-time PCR tracks product formation cycle by cycle.

For assay [3], the system named is Zika virus NS2B-NS3 protease (linked construct). The assay can be described thus: Confirmatory screen NINDS AMC qHTS for Zika virus inhibitors (AID 1347152).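 Further: AMC fluorescence gain from cleaved Bz-Nle-KRR-AMC substrate over 15 min; top concentration of the series differs between compounds; 0% = no-inhibitor control and -100% = no-enzyme control; nearly all actives have a fitted effect of over 70% in size.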 In a few lines:
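Linked NS2B-NS3 protease, 1 nM, in 10 mM Tris-HCl pH 8.0, 0.01% Tween 20; compounds preincubated 15 min at room temperature. Nle-KRR-AMC 10 microM (Km 18.3 µM); 15-min fluorescence change (340/450 nm) fitted to 4-parameter Hill.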
On the technique in general: qHTS replaces the single test concentration by a dilution series.

Assay [4] deals with Zika virus NS2B-NS3 protease (unlinked complex). As to the kind of experiment: Confirmatory screen GU AMC qHTS for Zika virus inhibitors (AID 1347153).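 Further: percent inhibition with 0% = no inhibitor control and 100% = no enzyme control; nearly all actives have a fitted effect of over 70% in size.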 In short, it runs like this: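 Compounds were preincubated 15 min at room temperature with 25 nM noncovalent NS2B-NS3 protease at pH 8.0; AMC substrate added at 10 microM and 15-min fluorescence gain (340/450 nm) converted to percent inhibition, fitted 4-parameter.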

The nature of assay [5]: Confirmatory screen NINDS Rhodamine qHTS for Zika virus inhibitors (AID 1347161). Further: nearly all actives have a fitted effect of over 60% in size. Further: potency means the concentration at half of the fitted maximal effect.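 On activity change, negative = inhibition: purified Zika NS2B-NS3 protease with linked NS2B cofactor domain and Rhodamine110 peptide substrate; plate controls were no-inhibitor control for no effect and no-enzyme control for full effect.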 In short, it runs like this: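 Rhodamine110-peptide cleavage (1.5 µM substrate) by 25 nM linked NS2B-NS3 enzyme at pH 8.0 (Tris, Tween 20), after 15 min RT preincubation with compounds; 15-min fluorescence change normalized to controls and Hill-fitted.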
The subject of assay [6] is Zika virus NS2B-NS3 protease (linked). As to the kind of experiment: 384 well plate NINDS AMC confirmatory qHTS for Zika virus inhibitors (AID 1347163). Further: nearly all actives have a fitted effect of over 50% in size. Further: potency means the concentration at half of the fitted maximal effect.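 On activity change, negative = inhibition: linked protease at 5 30 or 60 nM final depending on run; fluorescence of AMC released from Ac-VKTGKR-AMC peptide cleaved by the protease; top concentration of the series differs between compounds; 0% = no-inhibitor control and -100% = no-enzyme control.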 In short, it runs like this:
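Fluorescence at 355/460 nm was read after 25 minutes of cleavage of 30 microM Ac-VKTGKR-AMC at room temperature, in the dark. Before substrate addition, compounds (up to 1 mM final) sat ~15 minutes with 5, 30 or 60 nM linked protease. Signals were normalized to no-enzyme and no-inhibitor wells.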

Assay [7] can be described thus: AP1 Signaling Pathway (AID 357; active means well fitted curve in either direction with a large enough effect, not every such curve was filed as active; further: on the % scale 0 is the no-effect control and ±100 the full control effect). Particulars: ME-180 AP-1-bla reporter, EGF-induced, beta-lactamase ratio, 5 h; at 17.2 µM (top of the series). In short, it runs like this: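 Titration-series screen for positive or negative modulators of EC50 EGF-induced signaling in ME-180 cells carrying an AP-1-driven beta-lactamase reporter. After 5 hours at 37 degrees Celsius, CCF4 460nm/530nm emission ratio gave %Activity; AC50 values derived.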

Assay [8] is described as follows: Stat Signaling Pathway (AID 446; active means well fitted curve in either direction with a large enough effect, not every such curve was filed as active;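 further: ME-180 cervical cancer cells given 40 pM IL-6 alongside compound; SIE-controlled beta-lactamase reporter measured as 460/530 nm FRET emission ratio; on the % scale 0 is the no-effect control and ±100 the full control effect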). Conditions: ME-180 (cervical carcinoma) SIE beta-lactamase reporter, IL-6 stimulated, 5 h; at 17.2 µM (top of the series). In short, it runs like this: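 FRET read-out (405 nm excitation, 460/530 nm emission) of a beta-lactamase reporter under a STAT-inducible element in ME-180 cervical carcinoma cells. Cells with compound receive 40 pM IL-6 for 5 h. Values are normalised to AC90 stimulation and AC90 JAK-inhibitor controls.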

For assay [9], the target named is Glucocorticoid receptor (Homo sapiens) (UniProt P04150). The assay can be described thus: GR-GFP Redistribution (AID 450;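 active means compounds whose dose series gives a full or clear partial fitted curve of increased nuclear translocation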; further: potency means the concentration at half of the fitted maximal effect). Conditions: U2OS GR-GFP nuclear translocation, laser cytometry, 2 h.
Sequence of Glucocorticoid receptor (Homo sapiens) (P04150 whole entry, looked up, the tested form may be a part): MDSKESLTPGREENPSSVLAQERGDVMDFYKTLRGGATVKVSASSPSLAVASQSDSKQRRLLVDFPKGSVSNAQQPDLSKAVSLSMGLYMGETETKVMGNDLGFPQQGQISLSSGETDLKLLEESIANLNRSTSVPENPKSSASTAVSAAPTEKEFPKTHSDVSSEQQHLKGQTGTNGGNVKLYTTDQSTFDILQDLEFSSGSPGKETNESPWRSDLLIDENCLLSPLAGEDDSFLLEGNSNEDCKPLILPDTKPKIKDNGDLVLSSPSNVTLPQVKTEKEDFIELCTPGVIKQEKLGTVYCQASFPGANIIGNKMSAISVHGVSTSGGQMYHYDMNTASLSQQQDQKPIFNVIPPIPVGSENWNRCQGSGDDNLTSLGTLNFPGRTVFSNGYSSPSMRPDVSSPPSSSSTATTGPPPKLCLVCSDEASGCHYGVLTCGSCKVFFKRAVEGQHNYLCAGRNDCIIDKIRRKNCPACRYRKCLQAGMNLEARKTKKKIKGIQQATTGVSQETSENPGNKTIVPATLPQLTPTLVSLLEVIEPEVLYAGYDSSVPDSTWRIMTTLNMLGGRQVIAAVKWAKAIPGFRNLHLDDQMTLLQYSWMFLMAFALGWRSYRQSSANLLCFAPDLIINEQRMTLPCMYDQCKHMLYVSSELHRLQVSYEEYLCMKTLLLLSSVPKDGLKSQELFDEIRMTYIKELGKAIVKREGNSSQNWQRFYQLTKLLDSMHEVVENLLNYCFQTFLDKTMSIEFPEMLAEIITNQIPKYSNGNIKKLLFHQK
Assay [10] shares this target. As to the kind of experiment: GR-EFC Redistribution (AID 451; calls by dose curve; further: potency means the concentration at half of the fitted maximal effect). Conditions: CHO-K1 GR-EFC translocation, beta-gal luminescence, 2 h. In short, it runs like this: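 Translocation of GR-ED fusion to nuclear EA restores b-gal, read by luminescence after 1 h room-temperature detection. Engineered CHO-K1 biosensor cells, 1,000/well, exposed 2 h at 37 C to titrations up to 46 uM final.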

Assay [11] addresses Mitogen-activated protein kinase 10 (Mus musculus) (UniProt Q61831). As to the kind of experiment: JNK3 AlphaScreen Assay (AID 530; active means well fitted curve in either direction with a large enough effect, not every such curve was filed as active;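 further: kinase came from lysate of stimulated human HepG2 cells; signal reports phosphorylation of biotinylated GST-cJun 1-79 at Ser73 with 10 µM ATP; on the % scale 0 is the no-effect control and ±100 the full control effect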). In a few lines:
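qHTS titrations with 15 min compound pre-incubation before adding ATP (10 uM final). Read-out: AlphaScreen of Ser73-phosphorylated biotin-GST-cJun using HepG2 lysate JNK3 activated by IL-1β and TNFα.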

Assay [12] addresses 3',5'-cyclic-AMP phosphodiesterase 4B (Homo sapiens) (UniProt Q07343). As to the kind of experiment: qHTS Assay for Inhibitors of PDE-IV (AID 607; active means well fitted activation curve with a large enough effect in the main read-out, with a control signal flat, not every such curve was filed as active; further: % of control where 0% means no effect). In a few lines:
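Cell-based read-out of cAMP via a modified cyclic nucleotide-gated channel and membrane potential dye (535/590 nm) in HEK293 cells expressing PDE4 endogenously. Compounds tested up to 22.9 uM final; 100 uM RO 20-1724 reference.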

A short description of assay [13]: qHTS Assay for Lipid Storage Modulators (AID 1519; calls by dose curve). Particulars: Drosophila S3 cells, BODIPY lipid droplet/cell ratio, laser cytometry, cells loaded with oleic acid. In short, it runs like this:
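Cells seeded at 5,000 per well were treated with compounds over a concentration series and loaded with oleic acid (400 uM, as added). Lipid droplet fluorescence (488 nm excitation, 500-530 nm channel) was read by laser-scanning cytometry and normalized to 20 uM Triacsin C.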

In assay [14] the target is Ubiquitin carboxyl-terminal hydrolase 1 (Homo sapiens) (UniProt O94782). As to the kind of experiment: Inhibitors of USP1/UAF1: Pilot qHTS (AID 504865).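 Further: rhodamine fluorescence freed from ubiquitin-rhodamine substrate followed over time; top concentration of the series differs between compounds; on the % scale 0 is the no-effect control and ±100 the full control effect; nearly all actives have a fitted effect of over 35% in size.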 In a few lines:
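USP1/UAF1 complex at 1 nM preincubated 15 min at room temperature with compound, then Ub-Rho substrate added at 150 nM final. Fluorescence (480/540 nm) read kinetically in 50 mM HEPES pH 7.8, 0.5 mM EDTA, 1 mM TCEP, 0.1 mg/ml BSA, 0.01% Tween-20.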

A short description of assay [15]: Vero cells viability qHTS for Zika virus inhibitors (AID 1347167). Further: on the % scale 0 is the no-effect control and ±100 the full control effect. In a few lines:
(§1)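 Luminescent ATP readout (CellTiter Glo) after 30 min at 37 degrees C gives viability; cells in DMEM + 4% FBS were treated 24 to 48 hours with compound, following overnight attachment.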

Assay [16] is described as follows: HepG2 cells viability qHTS for Zika virus inhibitors (AID 1347168). Further: on the % scale 0 is the no-effect control and ±100 the full control effect. In short, it runs like this:
as §1

Assay [17] in a line: ZIKV-mCherry secondary qHTS for Zika virus inhibitors (AID 1347158). Further: top concentration of the series differs between compounds. In short, it runs like this: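 Percent infection is the share of Hoechst-identified Vero nuclei with mCherry signal above 450 RFU (3 SD over negative controls). Cells were infected with recombinant ZIKV-mCherry at MOI 1 after compound addition and imaged 48–72 h later.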

Inconclusive results are not listed. Calls of active or inactive are those of the source. Unless noted, the call rests on the fitted dose curve; in most records, active means well fitted curve in the direction sought with a large enough effect; inconclusive means small, poorly fitted or top-dose-only effect, or another doubt; inactive means no such curve, though single readings can be large; an effect the other way counts as inactive or inconclusive. Positions of bridges follow the written chain, without caps; N, C: chain ends. Non-standard residues stand in square brackets, D forms with d. Residues, ends and D or L forms follow the SMILES beside them. ξ: configuration not given here. *: point of attachment. ξDab(CH2SO3H) = NC(CCNCS(=O)(=O)O)C(=O)O; Octanoyl(6-Me) = CCC(C)CCCCC(=O)*; Dab = NCC[CH](N)C(=O)O

Sequence of Furin (Homo sapiens) (P09958 whole entry, looked up): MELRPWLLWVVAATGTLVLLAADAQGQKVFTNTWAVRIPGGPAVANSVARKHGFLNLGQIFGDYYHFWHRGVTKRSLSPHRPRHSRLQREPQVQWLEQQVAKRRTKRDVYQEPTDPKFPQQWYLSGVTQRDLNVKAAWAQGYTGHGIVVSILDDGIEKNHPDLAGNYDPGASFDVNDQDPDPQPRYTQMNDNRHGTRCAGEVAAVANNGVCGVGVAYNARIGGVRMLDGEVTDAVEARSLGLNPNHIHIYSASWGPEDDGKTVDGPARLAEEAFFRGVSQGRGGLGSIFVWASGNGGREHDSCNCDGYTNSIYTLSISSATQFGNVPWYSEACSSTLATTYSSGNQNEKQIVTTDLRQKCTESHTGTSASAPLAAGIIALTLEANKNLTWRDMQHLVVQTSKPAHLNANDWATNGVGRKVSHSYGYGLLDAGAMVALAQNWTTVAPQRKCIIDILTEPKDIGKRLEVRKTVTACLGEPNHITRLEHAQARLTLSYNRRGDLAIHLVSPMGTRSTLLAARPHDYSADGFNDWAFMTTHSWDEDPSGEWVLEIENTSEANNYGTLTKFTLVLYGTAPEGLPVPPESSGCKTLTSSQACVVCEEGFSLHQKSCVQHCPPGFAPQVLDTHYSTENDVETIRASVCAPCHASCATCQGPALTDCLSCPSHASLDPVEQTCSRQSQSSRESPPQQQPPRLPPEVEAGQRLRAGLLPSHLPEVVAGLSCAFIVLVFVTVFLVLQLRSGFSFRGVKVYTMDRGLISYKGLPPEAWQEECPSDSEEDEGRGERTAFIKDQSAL
Sequence of 3',5'-cyclic-AMP phosphodiesterase 4B (Homo sapiens) (Q07343 whole entry, looked up): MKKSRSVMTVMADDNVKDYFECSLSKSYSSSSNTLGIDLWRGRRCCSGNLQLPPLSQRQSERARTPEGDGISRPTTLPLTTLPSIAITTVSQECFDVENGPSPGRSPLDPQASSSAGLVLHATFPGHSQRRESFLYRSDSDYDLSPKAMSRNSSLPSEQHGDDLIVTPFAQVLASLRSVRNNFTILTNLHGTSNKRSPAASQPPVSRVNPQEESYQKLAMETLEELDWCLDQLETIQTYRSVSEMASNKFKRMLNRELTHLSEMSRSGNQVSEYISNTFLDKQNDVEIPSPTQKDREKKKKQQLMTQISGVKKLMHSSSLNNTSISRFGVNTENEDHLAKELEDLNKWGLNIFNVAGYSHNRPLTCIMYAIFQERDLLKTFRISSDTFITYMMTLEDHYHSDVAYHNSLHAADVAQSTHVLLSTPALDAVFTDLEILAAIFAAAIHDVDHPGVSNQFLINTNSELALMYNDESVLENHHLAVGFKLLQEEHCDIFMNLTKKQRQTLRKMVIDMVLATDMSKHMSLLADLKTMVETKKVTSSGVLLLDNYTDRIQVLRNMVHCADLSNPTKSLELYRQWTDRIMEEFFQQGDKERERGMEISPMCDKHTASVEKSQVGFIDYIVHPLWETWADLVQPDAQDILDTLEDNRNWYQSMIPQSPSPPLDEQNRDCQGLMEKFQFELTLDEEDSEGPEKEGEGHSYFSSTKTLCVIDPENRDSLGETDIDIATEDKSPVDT
Sequence of Ubiquitin carboxyl-terminal hydrolase 1 (Homo sapiens) (O94782 whole entry, looked up): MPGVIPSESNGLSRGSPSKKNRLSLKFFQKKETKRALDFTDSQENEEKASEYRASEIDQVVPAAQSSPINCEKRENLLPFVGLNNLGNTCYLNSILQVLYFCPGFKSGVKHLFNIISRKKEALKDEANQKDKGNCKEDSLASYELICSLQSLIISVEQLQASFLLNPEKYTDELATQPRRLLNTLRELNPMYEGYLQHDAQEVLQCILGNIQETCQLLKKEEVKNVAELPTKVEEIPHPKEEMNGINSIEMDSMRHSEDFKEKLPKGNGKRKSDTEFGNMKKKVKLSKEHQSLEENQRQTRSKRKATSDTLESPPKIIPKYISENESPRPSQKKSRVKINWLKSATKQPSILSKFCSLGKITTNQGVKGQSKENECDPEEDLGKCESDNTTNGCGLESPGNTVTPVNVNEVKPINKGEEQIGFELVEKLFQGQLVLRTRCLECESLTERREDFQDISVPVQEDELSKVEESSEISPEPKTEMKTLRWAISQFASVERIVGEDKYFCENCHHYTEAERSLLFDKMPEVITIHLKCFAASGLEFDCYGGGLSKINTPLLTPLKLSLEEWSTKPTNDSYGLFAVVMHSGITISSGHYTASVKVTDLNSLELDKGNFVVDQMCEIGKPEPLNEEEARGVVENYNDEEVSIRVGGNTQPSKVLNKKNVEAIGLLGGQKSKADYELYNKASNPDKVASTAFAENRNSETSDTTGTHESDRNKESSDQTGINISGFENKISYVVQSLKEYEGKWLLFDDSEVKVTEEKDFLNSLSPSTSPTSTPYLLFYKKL

Consider `O=C(O)COc1ccc(-c2nccc3c2C(=O)N(Cc2ccccc2)CC(COc2ccc4cccnc4c2)O3)cc1` (configuration not stated), for which the Potency was 49.4 µM (active) with Furin (Homo sapiens) and 44.7 µM (active) in assay [1]. Also, the Potency entry in assay [2] was “inactive”.

Regarding `O=C(COc1ccccc1C(=O)OCC(=O)Nc1cccc2ccccc12)Nc1ccc(Br)cc1`, the Potency entry (with Furin (Homo sapiens); in assay [1]; in assay [2]) was “inactive” in each case.

Regarding `O=C(Nc1ccc(Oc2ccccc2)cc1)O[C@@H]1CO[C@H]2[C@@H]1OC[C@@H]2NS(=O)(=O)c1ccc2ccccc2c1`, the Potency entry in [3] and in [4] was “inactive” in each case.

On to `CCC(C)CCCCC(=O)NC(CCNCS(=O)(=O)O)C(=O)NC(C(=O)NC(CCNCS(=O)(=O)O)C(=O)NC1CCNC(=O)C(C(C)O)NC(=O)C(CCNCS(=O)(=O)O)NC(=O)C(CCNCS(=O)(=O)O)NC(=O)C(CC(C)C)NC(=O)C(CC(C)C)NC(=O)C(CCNCS(=O)(=O)O)NC1=O)C(C)O` (configuration not stated) ({Octanoyl(6-Me)}-[ξDab(CH2SO3H)]T[ξDab(CH2SO3H)][Dab][ξDab(CH2SO3H)]LL[ξDab(CH2SO3H)][ξDab(CH2SO3H)]T; lactam 4-C; configuration not given here), for which the Potency result with Furin (Homo sapiens) is “inactive”. For the same compound, the values for the Potency in assay [5], in [6] and in assay [1] were 12.6 µM (active), 25.1 µM (active) and 3.55 µM (active), respectively.

Consider `COc1cccc(C(=O)Nc2ccc(C(=O)OCc3cc(=O)n4nc(C5CC5)sc4n3)cc2)c1`, for which, in the assay with Furin (Homo sapiens), the Potency is 41.8 µM (active). Besides, the Potency result in [6] and in assay [1] was “inactive” in each case.

As for `CC[C@@H]1O[C@]2(C=C[C@@H]1C)C[C@H]1C[C@H](CC=C(C)[C@@H](O[C@@H]3C[C@H](OC)[C@H](O[C@@H]4C[C@H](OC)[C@H](O)[C@H](C)O4)[C@H](C)O3)[C@@H](C)C=CC=C3CO[C@@H]4[C@@H](O)C(C)=C[C@@H](C(=O)O1)[C@]34O)O2`, the activity change, negative = inhibition in [7] is 6.2% (inactive); in assay [13] (at 25.7 µM (top of the series)), -16.6% (inactive). Besides, the activity, negative = inhibition in [8] is -5.99% (inactive). The Potency in [9] was > 20.6 µM (inactive); in assay [10], > 20.6 µM (inactive); in assay [2], 9.97 µM (active). The Potency entry (in assay [11]; in [12]; in assay [14]; with Furin (Homo sapiens); in assay [15]; in assay [16]) was “inactive” throughout. Also, the max response in [13] (measured here: cell count channel max response) was -4.3%; in [13] (measured here: lipid channel max response), -18.8%.

Turning to `O=C(O)COc1ccc(-c2nccc3c2C(=O)N(Cc2cccc(C(F)(F)F)c2)CC(COc2cccc(F)c2)O3)cc1` (configuration not stated), the Potency result (in the assay with Furin (Homo sapiens); in assay [17]; in assay [2]) was “inactive” in each case. Moreover, in [1], the Potency was 28.2 µM (active).

Take `Cc1nn2c(=O)cc(COC(=O)c3ccc(NC(=O)c4ccc(C(C)(C)C)cc4)cc3)nc2s1`: the figures for the Potency (with Furin (Homo sapiens); in [5]) were 52.7 µM (active) and 39.8 µM (active), respectively.

As for `Cc1cccc(C(=O)Nc2ccc(C(=O)OCc3cc(=O)n4c5c(sc4n3)CCCC5)cc2)c1`, the Potency in the assay with Furin (Homo sapiens) was 46.9 µM (active). In addition, the Potency result in assay [5] and in assay [2] was “inactive” throughout.

With `CC(Oc1ccccc1)C(=O)Nc1ccc(C(=O)OCc2cc(=O)n3nc(C4CC4)sc3n2)cc1` (configuration not stated), the Potency entry (with Furin (Homo sapiens); in assay [6]; in assay [1]; in assay [2]) was “inactive” throughout.

The values are drawn from PubChem BioAssay (NCATS).
